From PubChem BioAssay
p53ts 39C kill: kills p53ts cells at the nonpermissive temperature | AID 902 | H1299-p53A138V viability at 39C, ATP luminescence, 24 h | 130,000 compounds, 1.5% hits | Potency, µM (titrated, usually from 46.1 µM), without a hit: at the highest dose activity change, negative = cell killing, most hits filed as cytotoxic; further: on the % scale 0 is the no-effect control and ±100 the full control effect; nearly all actives have a fitted effect of over 55% in size
Imprint erasure: inducers of genomic imprint erasure in mouse ES cells; mouse ES Peg3-LacZ reporter, beta-gal luminescence, 40 h; 110,000 compounds, 0.02% hits; AID 1948; Potency, µM (highest dose often 60.7 µM), without a hit: at the highest dose activity change, positive = activation, most hits filed as activators
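Readout: BetaGlo luminescence (5 min, room temp) for LacZ from the normally silent maternal Peg3 allele in female Peg3LacZ-Neo ES cells. Cells 300/well, 40 h, 37C, 5% CO2. Data normalized per plate to negative controls.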
p53ts 32C kill: cytotoxicity in p53ts cells at permissive temperature; Potency, µM (doses to about 46.1 µM), inactives show top-dose activity change, negative = cytotoxicity, actives largely listed as cytotoxic; 130,000 compounds, 0.93% hits; H1299-p53A138V at 32C, ATP luminescence viability, 24 h; AID 924;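 further: 0% = DMSO and -100% = full killing by reference compound; nearly all actives have a fitted effect of over 55% in size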
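ATP-content luminescence (ATPlite) read-out after 24 h compound exposure at 32C in H1299-p53A138V cells (600/well). Tested up to 46 uM. Normalized to DMSO (0%) and 100 uM tamoxifen (100% killing); Hill-fit AC50.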
The depositor's hits bear a star; ? = inconclusive; nt = not tested or not shown; ! = not active in a repeat; [ ] = another dose, or the depositor's remark. A selection: hits, their analogues and other compounds. The true share with any hit is near 1.6%. The call rests on the fitted dose curve; in most records, active means well fitted curve in the direction sought with a large enough effect; inconclusive means small, poorly fitted or top-dose-only effect, or another doubt; inactive means no such curve, though single readings can be large; an effect the other way counts as inactive or inconclusive. Potency means the concentration at half of the fitted maximal effect.

SMILES | p53ts 39C kill | Imprint erasure | p53ts 32C kill
COc1ccc(NC(=O)c2ccc3c(c2)OCO3)cc1Cl | 13µM* | -78% | 5µM*
Cc1ccc(CNC(=O)c2cc3c(s2)-c2c(C)cccc2OC3)cc1 | ? | 22%[10.9 µM] | -8%
COc1cc(NC(=O)Cn2c(=O)n(Cc3ccccc3Cl)c(=O)c3cc(OC)c(OC)cc32)cc(OC)c1 | -21% | 8%[10.9 µM] | -4%
C=CC(C)(O)CC/C=C(\C)CCC=C(C)C (configuration not stated) | 9% | -11% | -5%
Cc1cc2ccccc2n2c(SCC(=O)Nc3cccc(C(F)(F)F)c3)nnc12 | -6% | -9%[10.9 µM] | -5%
CCOC(=O)c1cc(-c2ccccc2)n(CC(=O)Nc2ccccc2OCC)c1C | 47% | -4%[10.9 µM] | 13%
Cc1cc([N+](=O)[O-])ccc1NC(=O)/C=C/c1cccs1 | -20% | nt | nt
CC(=O)c1ccc(N2CCN(c3ncnc4onc(C)c34)CC2)cc1 | 4% | -16%[10.9 µM] | -4%
CCOC(=O)Cc1c(C)nc(-c2ccccc2)[nH]c1=O | 4% | -12% | -7%
Oc1c(C(c2ccc(Cl)cc2)N2CCCC2)sc2nc(-c3ccco3)nn12 (configuration not stated) | 2% | 5%[10.9 µM] | -10%
Cc1cccc2c1N(CCOc1ccc(C(C)(C)C)cc1)C(=O)C2=O | 4% | nt | nt
CCCCNC(=O)CCn1c(=O)c2ccccc2n(Cc2cccc(Cl)c2)c1=O | 2% | 7%[10.9 µM] | 10%
Cc1cc(C)cc(Nc2cc(C)nc3nc(-c4ccco4)nn23)c1 | -3% | -1%[10.9 µM] | -5%
COc1ccc(Br)cc1C(=O)Nc1cccc2ccc(C)nc12 | 26% | 13%[10.9 µM] | -5%
CCOc1ccc(C(=O)Nc2cccc(C)n2)cc1 | ? | nt | 5µM*
CC(=O)Nc1cccc(-c2nnc(SCC(=O)c3cc([N+](=O)[O-])ccc3Cl)o2)c1 | 13µM* | -27%[10.9 µM] | ?
NCCCCNS(=O)(=O)c1ccc2c(Cl)cccc2c1 | -24% | -25% | 0%
O=C(Nc1cc2c(cc1C(=O)c1ccccc1)OCCO2)c1ccc(Br)cc1 | 20µM* | -17%[10.9 µM] | -6%
CC(C)Oc1ccc(CNC(=O)c2ccccc2NC(=O)c2nsc3ccccc23)cc1 | ? | -3%[10.9 µM] | -20%
CCOc1ccc(CCNC(=O)c2nnc(Cc3cc(OC)c(OC)c(OC)c3)o2)cc1OCC | -5% | -7%[10.9 µM] | 11%
OC[C@@H](O)CNc1ncnc2ccccc12 | 0%[9.22 µM] | -8%[10.9 µM] | -1%[9.22 µM]
COc1ccccc1NC(=O)CSc1nnc(NC(=O)NC2CCCCC2)s1 | 7.9µM* | -6%[10.9 µM] | ?
COc1ccc(-c2nn3c(-c4ccccc4C)nnc3c3ccccc23)cc1 | 10µM* | 5%[10.9 µM] | 25%
CC(C)COc1ccc(C(=O)NCc2ccco2)cc1 | -6% | -21% | -10%
Cc1ccc(NC(=O)N(Cc2cn(C)c3ccccc23)C2CCCCC2)cc1C | 13µM* | -14%[10.9 µM] | ?
SMILES | p53ts 39C kill | Imprint erasure | p53ts 32C kill
COCCCNc1ncnc2c1cnn2-c1ccc(C)cc1C | -2% | -1% | -5%
Cn1c(C(=O)NCc2ccc3c(c2)OCO3)cc2sccc21 | -27% | -11% | -13%
CN1CC[C@@]2(CCN3CCc4c(oc5ccccc45)[C@@H]3C2)N(C)C1=O | -8% | nt | -11%
O=C(Nc1nnc(/N=C/c2ccco2)s1)c1ccc(F)cc1 | 13µM* | -40% | 10µM*
CCc1nnc(SCC(=O)Nc2ccc(F)cc2F)c2cc3sc(C)cc3n12 | 11% | ? | 4%
COc1ccccc1N1CCN(c2cc(C)nc3c(-c4ccc(Cl)cc4)c(C)nn23)CC1 | 5% | -11%[10.9 µM] | 0%
Clc1cccc(N2CCN(c3ncnc4c3nc3n4CCCCC3)CC2)c1 | 13µM* | -22%[10.9 µM] | ?
Cc1ccc(S(=O)(=O)N[C@H](CO)C(=O)O)cc1 | 7%[9.22 µM] | -4%[10.9 µM] | 18%[9.22 µM]
Cc1cc(C)c2c(N)c(C(=O)Nc3nccs3)sc2n1 | 1µM* | -47% | 0.79µM*
C=CC1=C(C)/C(=C/c2[nH]c(Cc3[nH]c(/C=C4\NC(=O)C(C)=C4C=C)c(C)c3CCC(=O)O)c(CCC(=O)O)c2C)NC1=O | -13% | -2% | -5%
CCN(CC)S(=O)(=O)c1ccc2c(c1)c(=O)c(C(=O)NCc1ccccc1Cl)cn2C | 6.3µM* | 28%[10.9 µM] | ?
N=c1n(CCO)c2ccccc2n1CCOc1ccc(F)cc1 | -13% | -15%[10.9 µM] | -10%
O=C(NC1=NCCS1)Nc1ccccc1 | 16µM* | -87% | 10µM*
Cc1ccn2c(Nc3ccccc3C)c(-c3ccc(N4CCOCC4)cc3)nc2c1 | -10% | -11%[10.9 µM] | 3%
COC(=O)[C@@]1(Cc2ccc(OC)cc2)[C@H]2c3cc(C(=O)N(C)C)n(CCN4CNCC4=O)c3C[C@H]2CN1C(=O)c1ccccc1 | 11% | -9% | 4%
CCOc1ccccc1N(C)C(=O)Cn1cnc2onc(-c3ccc(F)cc3)c2c1=O | -23% | -9%[10.9 µM] | 12%
O=c1c2c(nc3c(-c4ccc(Cl)cc4)c[nH]n13)CCCC2 | 20µM* | -9% | -16%
Cc1ccnc(NC(=O)/C=C/c2cccs2)c1 | 7.1µM* | nt | nt
O=C(Nc1ccc2nc(-c3ccco3)[nH]c2c1)c1cccs1 | 13µM* | -12% | 10µM*
O=C(/C=C/N1CCOCC1)c1coc2ccccc12 | ? | nt | 16µM*
c1cncc(-c2nc(NCc3cccs3)c3ccccc3n2)c1 | -21% | -4% | 0%
Cc1ccc(-n2ncc3c(NC4CCCCC4)ncnc32)cc1C | 13µM* | -23%[10.9 µM] | -16%
CC(C)CCN1CCc2nc(COc3ccccc3)c3c(c2C1)COC(C)C3 (configuration not stated) | -4%[9.22 µM] | nt | 6%[9.22 µM]
COc1ccc2nc(N3CCCC(C(=O)NCCCN4CCN(C)CC4)C3)sc2c1 (configuration not stated) | 10µM* | 17% | 13µM*
CCN(CC)CCOC(=O)c1ccc(NC(=O)CSc2cc(=O)n(CC)c3ccccc23)cc1 | 10µM* | ? | -3%
SMILES | p53ts 39C kill | Imprint erasure | p53ts 32C kill
COC(=O)Cn1c(CN2CCc3ccccc3C2)nc2c1c(=O)n(C)c(=O)n2C | ? | -39% | 5µM*
Cc1ccc2oc3c(c(=O)c2c1)C(c1cccc(O)c1)N(Cc1ccccc1Cl)C3=O (configuration not stated) | ? | -12%[10.9 µM] | -3%
CC(=O)Nc1ccc(S(=O)(=O)Nc2cccc(-c3ccc(N4CCCCCC4)nn3)c2)cc1 | ? | -13%[10.9 µM] | ?
Cc1ccc(C)c(-c2nc3ccc(N)cc3[nH]2)c1 | -21% | -62% | -12%
COC(=O)c1ccc(CC(=O)c2ccc(O)cc2O)o1 | 10% | nt | -2%
Cc1ccc(C(=O)Nc2ccccc2C(=O)NC(C(=O)O)C(C)C)cc1 (configuration not stated) | 10µM* | nt | ?
Cc1occc1-c1nc(-c2ccccn2)no1 | 13µM* | -92% | 10µM*
Cc1ccc(Cl)cc1N1CCN(C(=O)CCCn2c(=O)[nH]c3ccc(Br)cc3c2=O)CC1 | -18% | -5%[10.9 µM] | 0%
Clc1ccc(-c2nc(-c3ccccn3)no2)cc1Cl | 7.9µM* | -65% | 5µM*
Cc1ccc(C(=O)Nc2nnc(S(=O)(=O)N(C)Cc3ccco3)s2)cc1 | -24% | -23%[10.9 µM] | -6%
